Test results as given in ChEMBL document CHEMBL3988442, “University of Dundee, Small-Polar-MMV Screening Library” (2021).
For some of these results: Measured potencies and affinities stand elsewhere.

What was measured:
Design in all cases: scale not given: direction of the effect not stated beside the values
[1] = target: Protein translocase subunit SecA (Escherichia coli (strain K12)) (UniProt P10408); assay: Assay to Identify E. coli SecA ATPase Inhibitors; type: functional; conditions: 30 µM
[2] = target: T1, Ubiquitin-activating enzyme e1, putative (Leishmania donovani (strain BPK282A1)) (UniProt E9BSI1); assay: Leishmania donovani Ubiquitin Activating Enzyme (LdE1); type: functional; conditions: 30 µM
T1 sequence (whole entry): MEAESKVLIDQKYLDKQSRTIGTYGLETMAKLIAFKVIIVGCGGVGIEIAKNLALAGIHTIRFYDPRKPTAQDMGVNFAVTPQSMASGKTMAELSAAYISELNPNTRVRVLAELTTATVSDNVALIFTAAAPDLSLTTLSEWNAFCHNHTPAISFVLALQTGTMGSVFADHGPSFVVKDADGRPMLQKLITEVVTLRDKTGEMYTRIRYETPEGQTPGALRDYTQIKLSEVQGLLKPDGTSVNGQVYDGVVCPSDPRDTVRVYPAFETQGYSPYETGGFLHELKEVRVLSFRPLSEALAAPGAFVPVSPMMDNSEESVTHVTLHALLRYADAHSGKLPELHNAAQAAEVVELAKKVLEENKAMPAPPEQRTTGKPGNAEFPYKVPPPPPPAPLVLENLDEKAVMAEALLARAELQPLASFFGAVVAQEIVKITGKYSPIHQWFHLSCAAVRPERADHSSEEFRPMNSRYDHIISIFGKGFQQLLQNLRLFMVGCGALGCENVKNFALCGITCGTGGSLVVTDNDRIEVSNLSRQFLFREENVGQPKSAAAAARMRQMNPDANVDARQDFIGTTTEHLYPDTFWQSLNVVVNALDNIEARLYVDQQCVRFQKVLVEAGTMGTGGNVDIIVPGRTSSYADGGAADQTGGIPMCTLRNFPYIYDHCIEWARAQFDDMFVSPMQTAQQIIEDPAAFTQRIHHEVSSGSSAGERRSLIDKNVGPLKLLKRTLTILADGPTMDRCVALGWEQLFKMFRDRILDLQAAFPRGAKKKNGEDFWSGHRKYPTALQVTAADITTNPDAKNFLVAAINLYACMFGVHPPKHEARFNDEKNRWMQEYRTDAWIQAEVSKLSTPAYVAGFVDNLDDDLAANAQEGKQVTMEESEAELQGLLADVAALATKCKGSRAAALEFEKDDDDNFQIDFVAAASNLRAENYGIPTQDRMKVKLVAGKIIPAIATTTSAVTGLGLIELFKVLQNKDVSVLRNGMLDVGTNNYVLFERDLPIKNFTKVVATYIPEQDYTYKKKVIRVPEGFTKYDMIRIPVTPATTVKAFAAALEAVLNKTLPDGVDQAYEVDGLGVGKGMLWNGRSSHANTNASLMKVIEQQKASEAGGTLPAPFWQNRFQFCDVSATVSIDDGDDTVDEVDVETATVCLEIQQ

[3] = target: Sialic acid-binding Ig-like lectin 9 (Homo sapiens) (UniProt Q9Y336); assay: Hs-Siglec9 ALPHAscreen SOP 20170721; conditions: 10 µM
Trypanosoma cruzi = assay: Trypanosoma cruzi phosphomannomutase and mannose-1-phosphate guanylyltransferase assay; type: functional; conditions: 10 µM
[4] = target: T2, Arginase-2, mitochondrial (Homo sapiens) (UniProt P78540); assay: in vitro enzyme assay to detect the production of urea directly proportional to the activity of Arginase II; type: functional; conditions: 33.3 µM; further: in the data most compounds retested in dose-response had high values
T2 sequence (whole entry): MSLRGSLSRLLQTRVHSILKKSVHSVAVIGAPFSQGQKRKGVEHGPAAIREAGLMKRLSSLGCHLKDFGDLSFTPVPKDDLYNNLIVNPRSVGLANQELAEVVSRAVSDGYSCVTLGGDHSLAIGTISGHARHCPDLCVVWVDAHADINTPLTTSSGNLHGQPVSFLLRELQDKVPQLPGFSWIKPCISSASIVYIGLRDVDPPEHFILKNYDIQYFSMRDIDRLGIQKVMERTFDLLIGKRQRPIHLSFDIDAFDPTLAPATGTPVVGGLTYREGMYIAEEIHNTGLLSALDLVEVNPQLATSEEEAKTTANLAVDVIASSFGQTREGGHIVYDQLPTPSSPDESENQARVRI

[5] = target: T3, Proteasome subunit beta (Trypanosoma cruzi) (UniProt O96673); assay: Trypanosoma cruzi proteasome chymotrypsin-like activity (TcProtChymo) assay.; further: in the data most compounds retested in dose-response had high values; type: functional; conditions: 9.37 µM
T3 sequence (whole entry): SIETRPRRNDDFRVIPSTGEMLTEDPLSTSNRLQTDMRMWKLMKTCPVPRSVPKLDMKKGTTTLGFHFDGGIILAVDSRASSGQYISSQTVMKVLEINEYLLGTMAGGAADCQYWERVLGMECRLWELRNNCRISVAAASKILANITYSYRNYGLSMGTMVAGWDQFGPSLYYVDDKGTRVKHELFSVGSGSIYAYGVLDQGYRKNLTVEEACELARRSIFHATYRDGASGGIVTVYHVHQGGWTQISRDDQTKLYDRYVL

Homo sapiens = species on record: Homo sapiens; assay: To identify inhibition of the IFN signalling (Jak-Stat) pathway via expression of an eGFP reporter gene under the control of an IFN-stimulated response element (ISRE) containing MxA promoter.; type: functional; conditions: 30 µM
[6] = target: T4, Tyrosyl-tRNA synthetase, putative (Trypanosoma cruzi (strain CL Brener)) (UniProt Q4DSP6); assay: Trypanosoma cruzi tyrosyl tRNA synthetase (TcYRS) _High Tyrosine SOP; type: functional; conditions: 30 µM; further: in the data most compounds retested in dose-response had high values
T4 sequence (whole entry): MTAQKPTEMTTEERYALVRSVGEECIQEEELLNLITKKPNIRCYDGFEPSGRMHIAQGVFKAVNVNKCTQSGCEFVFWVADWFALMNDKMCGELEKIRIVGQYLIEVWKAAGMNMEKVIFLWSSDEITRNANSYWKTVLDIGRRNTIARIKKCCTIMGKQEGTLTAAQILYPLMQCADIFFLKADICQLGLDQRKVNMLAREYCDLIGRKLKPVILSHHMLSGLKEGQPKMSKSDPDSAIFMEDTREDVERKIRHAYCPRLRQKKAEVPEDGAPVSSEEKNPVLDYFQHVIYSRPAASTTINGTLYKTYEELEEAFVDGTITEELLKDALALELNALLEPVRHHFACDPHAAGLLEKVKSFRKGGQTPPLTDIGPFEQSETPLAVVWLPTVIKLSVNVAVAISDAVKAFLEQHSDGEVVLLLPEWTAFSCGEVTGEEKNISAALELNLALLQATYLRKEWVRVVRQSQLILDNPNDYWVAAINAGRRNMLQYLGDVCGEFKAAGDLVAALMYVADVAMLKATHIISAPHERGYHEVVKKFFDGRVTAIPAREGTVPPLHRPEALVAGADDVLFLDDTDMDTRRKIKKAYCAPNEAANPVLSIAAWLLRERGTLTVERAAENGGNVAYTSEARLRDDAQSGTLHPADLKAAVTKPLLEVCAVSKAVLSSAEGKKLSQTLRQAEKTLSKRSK

[7] = target: T4, Tyrosyl-tRNA synthetase, putative (Trypanosoma cruzi (strain CL Brener)); assay: Trypanosoma cruzi tyrosyl tRNA synthetase (TcYRS) SOP; type: functional; conditions: 30 µM
[8] = target: Chromo domain-containing protein 1 (Saccharomyces cerevisiae (strain ATCC 204508 / S288c) (Baker's yeast)) (UniProt P32657); assay: ScCHD-1 Enzyme Inhibition Assay; type: functional; conditions: 30 µM; further: in the data most compounds retested in dose-response had high values
Sequence of Chromo domain-containing protein 1 (Saccharomyces cerevisiae (strain ATCC 204508 / S288c) (Baker's yeast)) (P32657 whole entry, the tested form may be a part): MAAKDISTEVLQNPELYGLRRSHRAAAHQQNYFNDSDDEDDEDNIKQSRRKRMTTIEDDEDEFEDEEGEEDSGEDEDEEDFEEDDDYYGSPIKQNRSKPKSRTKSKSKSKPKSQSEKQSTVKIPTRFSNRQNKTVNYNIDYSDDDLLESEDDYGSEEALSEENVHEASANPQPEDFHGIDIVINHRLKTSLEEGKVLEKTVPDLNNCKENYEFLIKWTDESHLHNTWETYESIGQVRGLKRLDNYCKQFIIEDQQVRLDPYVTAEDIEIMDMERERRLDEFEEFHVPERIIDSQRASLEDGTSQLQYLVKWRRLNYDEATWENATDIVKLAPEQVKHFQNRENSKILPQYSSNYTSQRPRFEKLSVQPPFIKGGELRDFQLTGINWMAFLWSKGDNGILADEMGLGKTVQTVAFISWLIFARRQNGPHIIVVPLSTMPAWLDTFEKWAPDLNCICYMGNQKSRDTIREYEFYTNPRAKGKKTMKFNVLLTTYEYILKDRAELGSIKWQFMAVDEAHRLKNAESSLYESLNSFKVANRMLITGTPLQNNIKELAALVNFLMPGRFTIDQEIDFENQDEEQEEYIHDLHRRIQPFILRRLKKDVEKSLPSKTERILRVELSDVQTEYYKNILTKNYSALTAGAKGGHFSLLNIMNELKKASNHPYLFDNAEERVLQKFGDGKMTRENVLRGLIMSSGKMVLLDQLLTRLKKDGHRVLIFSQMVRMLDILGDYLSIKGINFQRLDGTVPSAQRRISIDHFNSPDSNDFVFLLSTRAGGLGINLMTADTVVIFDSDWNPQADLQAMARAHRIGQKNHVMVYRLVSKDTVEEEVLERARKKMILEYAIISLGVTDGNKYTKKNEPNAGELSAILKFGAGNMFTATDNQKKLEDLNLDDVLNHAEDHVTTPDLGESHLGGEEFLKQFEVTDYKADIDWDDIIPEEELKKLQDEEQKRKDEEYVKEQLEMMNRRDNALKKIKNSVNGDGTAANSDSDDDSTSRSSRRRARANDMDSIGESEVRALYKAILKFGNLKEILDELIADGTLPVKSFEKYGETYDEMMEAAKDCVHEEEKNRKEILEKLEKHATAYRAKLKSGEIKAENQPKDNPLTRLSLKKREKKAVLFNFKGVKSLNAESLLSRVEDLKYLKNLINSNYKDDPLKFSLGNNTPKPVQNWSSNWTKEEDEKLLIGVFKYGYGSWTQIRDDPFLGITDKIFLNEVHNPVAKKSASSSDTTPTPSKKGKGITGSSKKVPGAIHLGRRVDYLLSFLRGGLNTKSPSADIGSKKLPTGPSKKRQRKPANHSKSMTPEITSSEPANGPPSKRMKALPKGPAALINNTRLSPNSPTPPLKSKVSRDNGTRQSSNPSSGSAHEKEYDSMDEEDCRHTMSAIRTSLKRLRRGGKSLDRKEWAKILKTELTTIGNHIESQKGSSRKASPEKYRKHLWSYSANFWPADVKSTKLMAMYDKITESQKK

Sequence of Protein translocase subunit SecA (Escherichia coli (strain K12)) (P10408 whole entry): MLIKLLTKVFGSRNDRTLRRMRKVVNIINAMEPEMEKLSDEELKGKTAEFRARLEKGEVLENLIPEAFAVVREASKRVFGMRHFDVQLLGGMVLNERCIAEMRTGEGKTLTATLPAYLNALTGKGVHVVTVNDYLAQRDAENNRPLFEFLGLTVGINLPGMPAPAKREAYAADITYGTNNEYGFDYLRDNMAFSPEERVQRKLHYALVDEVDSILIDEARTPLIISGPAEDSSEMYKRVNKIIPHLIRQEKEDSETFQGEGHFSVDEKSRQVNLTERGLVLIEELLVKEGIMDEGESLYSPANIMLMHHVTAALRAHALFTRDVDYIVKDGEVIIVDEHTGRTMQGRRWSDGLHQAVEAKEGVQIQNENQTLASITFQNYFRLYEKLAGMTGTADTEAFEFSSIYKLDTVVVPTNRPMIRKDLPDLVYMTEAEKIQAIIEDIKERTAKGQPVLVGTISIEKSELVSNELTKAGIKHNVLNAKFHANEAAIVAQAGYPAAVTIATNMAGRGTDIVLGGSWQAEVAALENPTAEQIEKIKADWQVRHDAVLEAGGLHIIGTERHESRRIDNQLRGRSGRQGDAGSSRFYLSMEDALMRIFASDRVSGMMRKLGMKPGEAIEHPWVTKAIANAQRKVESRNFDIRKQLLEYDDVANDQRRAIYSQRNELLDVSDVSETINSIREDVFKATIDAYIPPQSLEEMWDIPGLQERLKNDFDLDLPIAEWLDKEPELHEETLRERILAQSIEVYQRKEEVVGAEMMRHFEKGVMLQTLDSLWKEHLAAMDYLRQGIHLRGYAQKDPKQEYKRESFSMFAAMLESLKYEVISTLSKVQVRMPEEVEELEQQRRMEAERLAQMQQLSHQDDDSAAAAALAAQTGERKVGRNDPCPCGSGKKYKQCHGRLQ
Sequence of Sialic acid-binding Ig-like lectin 9 (Homo sapiens) (Q9Y336 whole entry): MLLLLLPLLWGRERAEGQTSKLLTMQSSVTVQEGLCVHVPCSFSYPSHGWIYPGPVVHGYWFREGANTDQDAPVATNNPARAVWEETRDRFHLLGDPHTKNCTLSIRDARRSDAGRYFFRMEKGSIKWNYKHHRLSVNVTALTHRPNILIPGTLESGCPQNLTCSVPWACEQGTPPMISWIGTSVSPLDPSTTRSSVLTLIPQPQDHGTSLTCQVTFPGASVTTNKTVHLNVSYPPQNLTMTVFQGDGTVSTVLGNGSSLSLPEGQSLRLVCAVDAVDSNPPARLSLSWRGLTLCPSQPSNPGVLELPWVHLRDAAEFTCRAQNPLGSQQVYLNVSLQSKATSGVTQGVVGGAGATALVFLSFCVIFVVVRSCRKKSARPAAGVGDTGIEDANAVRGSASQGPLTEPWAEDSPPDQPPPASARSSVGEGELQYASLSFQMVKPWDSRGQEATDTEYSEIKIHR

Compound	Percent Effect [1] [%]	Percent Effect [2] [%]	Percent Effect [3] [%]	Percent Effect (Trypanosoma cruzi) [%]	Percent Effect [4] [%]	Percent Effect [5] [%]	Percent Effect (Homo sapiens) [%]	Percent Effect [6] [%]	Percent Effect [7] [%]	Percent Effect [8] [%]
Cn1nc2c(cc1=O)CN(Cc1nnc(-c3ccco3)o1)CC2	-3.79	17.9	-11.1	4.6	1.23	13.2	7.66	4.31	22.9	17.4
Cc1cncc(C2CCCN(C(=O)c3cccn3C)C2)n1 (stereo not given)	-1.26	17.3	-0.809	1.97	1.33	13.3	-5.79	7.41	12.5	-25
CCCc1nc(C)c(C(=O)NCCN2CCN(CC)CC2)s1	-3.24	0	11.4	0.56	-2.25	-1.23	5.53	6.86	9.41	3.6
Cc1cnn(CC2CCCN2C(=O)c2cc3c(F)cccc3[nH]2)c1 (stereo not given)	-2.09	5.2	8.2	-5.6	-2.66	2.81	26.7	1.96	11.8	-1.7
COCCCN1CC2(CCCCN2C(=O)c2ccsc2)CC1=O (stereo not given)	0.227	3.9	1.99	2.44	1.83	0.601	15.2	0	7.5	2.21
Cn1nc2c(cc1=O)CN(Cc1nc(C(C)(C)C)no1)CC2	-2.61	29.3	6.04	1.41	4.88	6.19	21.4	1.58	2.56	-14.7
CC(C)(C)c1n[nH]c(C2CN(C(=O)c3ccsc3)CCO2)n1 (stereo not given)	-1.88	7.69	5.72	0.657	0.82	3.33	-15.3	2.39	13.2	2.07
CCS(=O)(=O)N(C)CC(=O)Nc1ccc(Br)cn1	-6.17	26.7	0.132	-0.402	-0.444	18.2	13.7	1.58	12.8	-8.92
CNC(=O)c1ccc(C2CN(C(=O)COC)CCO2)nc1 (stereo not given)	0.488	9.33	3.63	-4.14	3.54	7.39	0.241	2.12	7.5	-21.4
CNc1cc(C2CCCN2C(=O)c2ccc3oc(=O)n(C)c3c2)ccn1 (stereo not given)	-1.24	14.7	1.42	-3.94	-1.33	11.3	-1.54	0	7.5	-22.1
Cn1c(CN2CCCC2c2noc(C3CC3)n2)cc(=O)n(C)c1=O (stereo not given)	-8.17	2.67	-1.87	-3.01	-3.99	5.85	13.9	0.526	0	-5.06
CCc1ncc2c(n1)CN(CC(=O)Nc1nnc(C)s1)CC2	-2.11	5.33	0.404	-4.22	5.32	8.4	-8.8	6.84	10.3	-13.6
Cc1ccc(C(=O)N2CCCC3(CCCC(=O)N3C)C2)cc1F (stereo not given)	-2.74	19.5	-4.32	-1.5	4.11	14.5	5.96	7.73	10	-9.62
